In PubChem BioAssay AID504773 (Broad Institute, 2011):
Potency and affinity values are given separately. Calls of active or inactive are those of the source.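 Rule for the calls: active = polarization signal falls with dose and the fitted half-maximal concentration is at or below ten times the sample's top valid dose; inconclusive = flat curve at 30 to 70% inhibition, or poor fit; inactive = signal rises, flat within 30%, or potency beyond limit.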

Target: Golgi-associated PDZ and coiled-coil motif-containing protein (Homo sapiens) (UniProt Q9HD26)
Test: potency against CAL PDZ-peptide interaction – biochemical, fluorescence polarization, Cerulean-tagged CAL PDZ, cherry-picks, dose response (AID 504773);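 note: 0% = DMSO neutral wells and -100% = excess unlabeled competitor peptide wells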
Conditions: CAL PDZ-peptide binding, 1 h; series mostly up to 50 µM; activity change, negative = inhibition: at the top concentration

Activity change, negative = inhibition, inactive:
CC(C)CNC(=O)COC(=O)CCC(=O)c1ccc(Cl)cc1 -42.5%, Cc1ccnc(SCC(=O)N2CCC(C(N)=O)CC2)n1 -6.75%, COc1cc(OC)cc(C(=O)N[C@H](C(=O)Nc2nc3ccc(S(C)(=O)=O)cc3s2)C(C)C)c1 14.8%, COC(=O)C(C(=O)OC)c1ccc(N)cc1 14.9%, CC(=O)Nc1sc2c(c1C(c1ccccn1)N1CCN(C)CC1)CCCC2 (stereo unspecified) 24.4%, CC(C)(C)c1nn(-c2ccccc2)c2[nH]c(=O)c(C=O)cc12 -49.3%, Cc1cc(C)c2nc(-c3ccncc3)cc(C(=O)N3CCN(Cc4ccccc4Cl)CC3)c2c1 -33.1%, COc1ccc(C(=O)NC2(C(F)(F)F)C(=O)Nc3c2c(=O)[nH]c(=O)n3CCc2ccc(OC)c(OC)c2)cc1 (stereo unspecified) 35.8%, O=C(CN(Cc1ccccc1)S(=O)(=O)c1ccc(F)cc1)NCCC1=CCCCC1 28.8%, COc1ccc(C(=O)c2ccc(C)cc2)c(OC)c1OC 6.19%, O=C(COC(=O)c1ccccc1C(=O)N1CCN(c2ccccc2)CC1)NCc1ccccc1 -4.35%, O=C(NC1CCCCCCC1)c1cc([N+](=O)[O-])ccc1Cl 8.36%, Cc1ccc(S(=O)(=O)N2CCN(CCC#N)CC2)cc1 9.54%, O=C(CCCn1c(=S)[nH]c2cc3c(cc2c1=O)OCO3)N1CCN(c2ccc(Cl)cc2)CC1 16.6%, Cc1ccc(CN2CCN(Cc3nc4ccccc4nc3C)CC2CCO)cc1 (stereo unspecified) 1.16%, CCOC(=O)NC(=O)COC(=O)CCCSc1nc2ccccc2s1 -5.39%, CCCCN1CC(O)=C(c2nc(-c3ccc(Cl)cc3)cs2)C1=N 6.58%, COc1ccc(CC(=O)NCC2CCCN(Cc3cccc(SC)c3)C2)cc1 (stereo unspecified) 26.5%, Cc1nc(Cl)sc1C(=O)Nc1cc(F)cc(F)c1 -8.97%, CC1=C(C#N)C(Nc2ccc(Cl)cn2)(C(F)(F)F)C(=O)N1 (stereo unspecified) -3.46%, CC1CCN(CCCNC(=O)c2ccc3c(=O)n(Cc4ccc(Cl)cc4)c(=S)[nH]c3c2)CC1 25.8%, CCOC(=O)CCNC(=O)N1CCCC(CNS(=O)(=O)Cc2ccccc2)C1 (stereo unspecified) -0.597%, COc1cccc(N2CCN(C(=O)c3ccc(-c4ccccc4)cc3)CC2)c1 -7.08%, Cc1cccc(CN2CCc3c([nH]c4ccccc34)C2CC(C)C)n1 (stereo unspecified) 7.87%, COCc1cc(C)nc(SCc2ccccc2)c1C#N -15.4%, COCCN(Cc1nc(C(c2ccccc2)c2ccccc2)no1)C(C)C 6.45%, COc1ccc(Br)c(C(=O)NC2CCCC2)c1 18.1%, Cc1ccc(-c2[nH]c3ccccc3c2SCCN)cc1 -45.7%, O=C(NCc1ccccc1Cl)C1CC(=O)N(Cc2ccccc2)C1 (stereo unspecified) 11.4%, C[C@H](NC(=O)c1ccccc1Cl)C(=O)NCc1cccs1 -55.6%, CC(CN1CCCC1)OC(=O)C(c1ccccc1)c1ccccc1 (stereo unspecified) -30.8%, O=c1c2cc3c(cc2[nH]c(=S)n1CCN1CCOCC1)OCO3 13.2%, Nc1ccc(N(CCO)CCO)cc1 -4.31%, CCOCCCNC(=S)N1CCN(c2nc(-c3ccccc3)cs2)CC1 -0.951%, O=C(NCCc1ccccc1)C1CCC(=O)N(CCCN2CCCC2=O)C1 (stereo unspecified) 22.9%, C[n+]1ccc(C(=O)Nc2ccccc2Cl)cc1 4.9%
